Hits are enriched below; roughly 7.4% of the tested compounds scored in any of these assays.
ELG1 genotoxic: genotoxicity induction in ELG1-luciferase HEK293T cells; 330,000 compounds, 1.3% hits; HEK293T ELG1-luciferase reporter, luminescence, 16 h; Potency, µM (top dose mostly 46 µM), without a hit: at the top dose activity change, positive = activation, most hits filed as activators; also: % of control where 0% means no effect; nearly all actives have a fitted effect of over 60% in size
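Screening used a luciferase reporter fused to human ELG1 in HEK293T cells. Luminescence was read on a CCD plate imager after 16 hr exposure and 30 min ONE-Glo incubation.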
SMN2 splice enh: enhancers of SMN2 splice variant expression; Potency, µM (doses to about 46.1 µM), without a hit: top-dose activity change, positive = activation, most hits filed as activators; HEK293 SMN2-luciferase splicing reporter, luminescence, 30-36 h; AID 1458; 210,000 compounds, 2.8% hits; also: % of control where 0% means no effect; nearly all actives have a fitted effect of over 55% in size
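qHTS luciferase splicing reporter: luminescence rises when SMN2 exon 7 is included in transfected HEK293 cells. Compound exposure lasted 30-36 h at 37C, with 4.5 mM final sodium butyrate as control, followed by a ONE-Glo read.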
Rab9 prom act: Rab9 promoter activation. Huh7 Rab9 promoter-luciferase reporter, luminescence, 24 h. AID 485297. 320,000 compounds, 2.8% hits. Potency, µM (highest dose often 9.22 µM), inactives show at the highest dose activation, negative = inhibition, hits mostly activators; also: % of control where 0% means no effect; nearly all actives have a fitted effect of over 60% in size
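Huh7 reporter line, Rab9 promoter upstream of luciferase. Compound exposure 24 h at 37 °C in reduced-serum medium with 10% FBS. Read-out: luminescence.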
FLuc counter: inhibits or activates purified firefly luciferase, miR-21 counter-screen. P08659. purified FLuc, Km substrates, luminescence inhibition. Potency, µM (top dose mostly 57.5 µM), for the others: at the top dose activity change, negative = inhibition, most hits filed as inhibitors. 360,000 compounds, 6.9% hits;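 also: plate controls were vehicle for no effect and reference inhibitor for full effect; nearly all actives have a fitted effect of over 55% in size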
Target sequence (P08659 whole entry, looked up): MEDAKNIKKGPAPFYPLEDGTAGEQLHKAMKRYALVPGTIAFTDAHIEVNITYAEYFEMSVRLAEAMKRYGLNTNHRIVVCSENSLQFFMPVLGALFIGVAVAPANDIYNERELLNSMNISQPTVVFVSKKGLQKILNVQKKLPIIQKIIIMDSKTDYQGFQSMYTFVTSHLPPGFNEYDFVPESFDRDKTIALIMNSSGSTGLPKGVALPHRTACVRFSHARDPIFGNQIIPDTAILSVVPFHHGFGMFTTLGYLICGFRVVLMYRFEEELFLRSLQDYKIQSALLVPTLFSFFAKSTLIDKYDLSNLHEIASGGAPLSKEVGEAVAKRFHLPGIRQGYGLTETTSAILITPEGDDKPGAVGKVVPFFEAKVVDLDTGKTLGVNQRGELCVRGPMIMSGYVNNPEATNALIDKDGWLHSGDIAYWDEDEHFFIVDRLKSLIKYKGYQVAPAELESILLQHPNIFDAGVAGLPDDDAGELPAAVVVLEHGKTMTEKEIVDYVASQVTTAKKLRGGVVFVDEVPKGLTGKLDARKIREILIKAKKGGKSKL
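Purified P. pyralis luciferase, 10 nM final, with Km-level 10 uM D-luciferin and 10 uM ATP in 50 mM Tris acetate pH 7.5, 10 mM Mg acetate, 0.01% Tween-20, 0.05% BSA; 6-point qHTS titration about 60 µM downward; luminescence read.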
NPC1 prom act: activates the NPC1 promoter; Huh7 NPC1 promoter luciferase reporter, 24 h; 320,000 compounds, 2.4% hits; Potency, µM (doses to about 9.22 µM), for the others: top-dose activation, actives largely listed as activators; also: % of control where 0% means no effect; nearly all actives have a fitted effect of over 60% in size
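Cells: Huh7 expressing luciferase under the NPC1 promoter, 1500/well. Seeded 2 h, compound added, incubated 24 h at 37 °C. Luciferase reagent, 10 min ambient, then luminescence.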
Active calls of the source: *; ? = inconclusive; . = no result given; [ ] = remark or other dose. Calls follow the shape of the dose curve; as a rule, active = well fitted curve in the direction sought with a large enough effect; inconclusive = small, poorly fitted or top-dose-only effect, or another doubt; inactive = no such curve, though single readings can be large; an effect the other way counts as inactive or inconclusive. Potency is read from the fitted curve at half-maximal effect.

SMILES | ELG1 genotoxic | SMN2 splice enh | Rab9 prom act | FLuc counter | NPC1 prom act
CCOc1ccc(/C=N/N(C)c2ccccc2)cc1OC | 4.6µM* | 25µM* | 3.2µM* | 4.8µM* | ?
CCSc1nnc(NC(=O)c2cc(C)oc2C)s1 | 7.3µM* | 11µM* | ? | 17µM* | ?
CCOc1ccc(N2C(=O)S/C(=C\c3cccn3C)C2=O)cc1 | 11% | ? | 29% | -4% | 12%
CCC/C=C(\CCC)C(NS(=O)(=O)c1ccccc1)c1ccc(C(F)(F)F)cc1 (stereo not drawn) | . | -17% | . | . | .
O=[N+]([O-])c1cc(/C=N\Nc2nccs2)ccc1O | -5% | ? | 1% | 17µM* | 5%
Cc1cccc(/C=N\NC(=O)c2csnn2)c1 | ? | 17% | 28% | 8.5µM* | ?
CCCCC/C=C\C[C@@H]1O[C@H]1/C=C/C(O)C/C=C\CCCC(=O)O (stereo partly drawn) | . | -4% | . | . | .
CCc1ccc(-n2c(=O)c3cccnc3n2CC(=O)Nc2cc(F)ccc2F)cc1 | . | . | . | 0% | .
CCN(C(=O)CN(C)S(=O)(=O)c1ccc2c(c1)n(C)c(=O)c(=O)n2C)c1cccc(C)c1 | . | -10% | . | -4% | .
O=C1CC(c2ccccc2)Sc2nc3ccccc3n21 (stereo not drawn) | ? | ? | 10% | 4.8µM* | -1%
Cc1ccc(C(=O)CSc2nnnn2C(C)C)c(C)c1 | ? | 0.79µM* | 2.8µM* | 0.67µM* | 2.8µM*
C=Cc1ccc(Cn2c(=O)n(-c3cccc(C)c3)c(=O)c3c2c2cc(C)ccc2n3C)cc1 | . | . | . | -3% | .
Nc1ccc2nc(-c3ccccc3)sc2c1 | . | 0.5µM* | . | 0.3µM* | .
Cc1ccc(C(=O)COC(=O)c2ccccc2N2C(=O)C3C4CCC(C4)C3C2=O)cc1C (stereo not drawn) | -1% | -10% | 12% | 12µM* | -3%
O=C(Nc1cccc(O)c1)c1cc(-c2cccs2)on1 | 12µM* | . | -2% | 0.85µM* | -1%
COc1ccc(/C=N/NC(=O)CC(=O)N/N=C/c2ccc(OC)cc2)cc1 | 7% | ? | 2% | 4% | -3%
CCC(NC(=O)Nc1cc(Cl)ccc1OC)c1c(-n2cccc2)sc2c1CCN(C)C2 (stereo not drawn) | . | . | . | -14% | .
O=C(NNC(=O)c1ccccc1O)c1cc2ccccc2o1 | ? | . | ? | 27µM* | 4.5µM*
CCCc1ccc(OCc2ccc(C(=O)N3CCSCC3)o2)cc1 | 10µM* | . | 2.2µM* | 21µM* | 2.2µM*
COc1ccc(-c2csc(NC(C)=O)n2)cc1OC | 15% | 12% | 1% | -11%[2.3 µM] | 5%
O=C(NCc1ccc2c(c1)OCO2)c1ccc(NC(=O)C2CCCO2)cc1 (stereo not drawn) | 1% | 19% | -5% | -4% | -3%
O=c1c2cc(-c3ccccc3)sc2ncn1/N=C/c1ccco1 | ? | 10% | 3.5µM* | 8.5µM* | ?
COc1cc(N/N=C/c2ccc(N(C)C)cc2)ncn1 | 1.2µM* | 2.2µM* | ? | 0.85µM* | 1.3µM*
CCN(CC(=O)Nc1ccc(OC)cc1)C(=O)c1ccc2ccccc2c1 | -1% | . | . | . | .
COc1ccc(Cc2nc3ccccc3n2CC(=O)N/N=C/c2ccccc2)cc1OC | -3% | -6% | 0% | -2% | -2%
SMILES | ELG1 genotoxic | SMN2 splice enh | Rab9 prom act | FLuc counter | NPC1 prom act
CCOC(=O)c1[nH]c(C)c(CCC(=O)NCc2ccc(CC)cc2)c1C | . | . | . | -10% | .
Cc1c(/C(O)=C2/C(=O)C(=O)N(Cc3cccnc3)C2c2ccccn2)cnn1-c1ccccc1 (stereo not drawn) | ? | -19% | -17% | 15µM* | -5%
COc1cccc(/C=C2\SC(=S)N(NC(=O)c3ccncc3)C2=O)c1 | 1% | . | -3% | 2% | 0%
CCN(CC)c1ccc(/C=N/NC(=O)OC)c(O)c1 | 16% | -12% | 28% | 11µM* | 20%
O=C(Cc1ccccc1)Nc1ccc2c(c1)CCC2 | 13% | . | ? | ? | ?
N#C/C(=C\c1ccc2c(c1)OCCO2)C(=O)NC1CCCCC1 | ? | . | 5% | 4.8µM* | -3%
CCOC(=O)c1c(C)[nH]c(C)c1S(=O)(=O)NCC(=O)N1CCN(c2ccccc2OC)CC1 | . | . | . | -1% | .
Fc1cccc2sc(Nc3nc4cc5c(cc4s3)OCCO5)nc12 | 1.2µM* | ? | 0.71µM* | 1.2µM* | 4µM*
O=C(NC1=NCCS1)c1cc(-c2ccc(-c3ccccc3)cc2)nc2ccccc12 | 13% | -7%[1.84 µM] | 1.8µM* | 0.85µM* | 4µM*
O=C(O)CCc1nc(-c2ccccc2-n2cccc2)no1 | . | -23%[9.22 µM] | . | . | .
Cc1ccc(C)c(CS(=O)(=O)c2cn(CC(=O)N(C(C)C)C(C)C)c3ccccc23)c1 | . | . | . | 6% | .
Cc1ccc(NC(=O)N/C=C/c2ccco2)cc1 | ? | 14µM* | 2.8µM* | ? | 2.8µM*
COC(=O)N=Nc1c(O)[nH]c2ccc(Br)cc12 | -5% | . | 14% | -8% | 12%
CCc1ccc(NC(=O)Cn2cnc3sc(C)c(S(=O)(=O)N4CCC(C)CC4)c3c2=O)cc1 | . | 8% | . | -1% | .
C[Si](C)(C)Cl | . | 5% | . | . | .
O=C(Nc1ccccc1)c1ccc(CSc2ncccn2)cc1 | ? | 13µM* | 1µM* | 3.4µM* | 1.1µM*
Cc1ccc2nc(-c3ccccn3)cc(C(=O)N3CCN(c4ncccn4)CC3)c2c1 | -12% | 13% | -1% | 19µM* | -1%
C/C(=N\NC(=O)c1cccs1)c1ccncc1 | 6% | . | 2% | . | 16%
O=C(O)c1cccc(Nc2ccc([N+](=O)[O-])cn2)c1 | 0% | . | 7% | ? | 1%
N/C(=N\OC(=O)c1cc(Cl)ccc1Cl)c1cccnc1 | 21µM* | ? | ? | 9.5µM* | 14%
O=C(Nc1ccccc1F)c1ccc(O)c2ncccc12 | . | . | -39% | -1% | -38%
COc1ccc(/C=C(\C#N)c2nc3ccccc3n2C)c(OC)c1 | . | 24% | . | 24µM* | .
COCCNC(=O)c1ccc2c(=O)n(CCc3ccccc3)c(SCC(=O)CC(=O)OC)nc2c1 | . | . | . | 1% | .
COc1ccc(-c2cn3cccnc3n2)cc1NC(=O)c1cc(OC)c(OC)c(OC)c1 | -6% | 21% | 21% | 21µM* | -2%
CCOc1ccc(C2NC(=O)C(C#N)=C(S)N2c2ccc(C)cc2)cc1OC (stereo not drawn) | 12% | -13% | -1% | 17µM* | -2%
Cc1[nH]n(-c2cccc(Cl)c2)c(=O)c1C=NCC(C)C | 21µM* | 13µM* | 2.8µM* | 24µM* | 3.2µM*
Cc1cccc(NC(=O)c2cc(-c3cc(C)c(C)cc3O)n[nH]2)c1 | ? | . | 0.56µM* | ? | 0.89µM*
COc1ccc(S(=O)(=O)Nc2cccc(-c3ccc(N4CCCCCC4)nn3)c2)cc1 | . | . | . | 6.7µM* | .
COc1ccc(NC(=O)c2ccc(C)cc2Cl)c([N+](=O)[O-])c1 | ? | 12% | ? | 6µM* | ?

Screening results as filed in PubChem BioAssay.
